Data from PubChem BioAssay (NCATS).
Records with an inconclusive call do not appear. Activity calls are given as the source filed them. The call rests on the fitted dose curve; in most records, active means well fitted curve in the direction sought with a large enough effect; inconclusive means small, poorly fitted or top-dose-only effect, or another doubt; inactive means no such curve, though single readings can be large; an effect the other way counts as inactive or inconclusive.

Legend:
[1] = Quantitative High-Throughput drug screen in 47 multiple myeloma cell lines against the NCATS MIPE library collection: ARD_JJKsccE7 cell viability assay (AID 1918929)
Summary of the method: (§1)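 CellTiter-Glo ATP luminescence gave viability after 48 h compound treatment at 37C of 500 multiple myeloma cells per well. Normalisation used DMSO-only wells as 100% and media-only wells as 0% viability; primary qHTS of approved and investigational drugs.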

[2] = Quantitative High-Throughput drug screen in 47 multiple myeloma cell lines against the NCATS MIPE library collection: KMM1_JCRB cell viability assay (AID 1918960); further: nearly all actives have a fitted effect of over 30% in size
Summary of the method: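 Myeloma cells at 500 per well in 1536-well format treated with MIPE 4.0 library by pin transfer for 48 h at 37C, 5% CO2. Viability from ATP luminescence (CellTiter-Glo), normalized to DMSO (100%) and media-only (0%) wells.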

[3] = Quantitative High-Throughput drug screen in 47 multiple myeloma cell lines against the NCATS MIPE library collection: Karpas417_ECACC cell viability assay (AID 1918961); settings: Karpas417 myeloma viability, CellTiter-Glo ATP luminescence, 48 h; viability (% of DMSO): at 45.8 µM (top of the series)
Summary of the method: (§2)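 Myeloma cells (500 per well) were exposed to MIPE 4.0 compounds by pin transfer and incubated 48 hours at 37C, 5% CO2. Viability was read as ATP by CellTiter-Glo luminescence, normalised to DMSO (100%) and media-only (0%) wells.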

[4] = Quantitative High-Throughput drug screen in 47 multiple myeloma cell lines against the NCATS MIPE library collection: JIM3_ECACC cell viability assay (AID 1918963; further: nearly all actives have a fitted effect of over 35% in size)
Summary of the method: (§3)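 CellTiter-Glo luminescence (ATP) after 48 h compound exposure, 37C/5% CO2; 500 cells/well; MIPE 4.0 approved/investigational drugs pinned in; DMSO = 100%, media only = 0% viability.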

[5] = Quantitative High-Throughput drug screen in 47 multiple myeloma cell lines against the NCATS MIPE library collection: INA6_PLB cell viability assay (AID 1918965; further: nearly all actives have a fitted effect of over 55% in size)
Summary of the method: as §2

[6] = Quantitative High-Throughput drug screen in 47 multiple myeloma cell lines against the NCATS MIPE library collection: H1112_PLB cell viability assay (AID 1918967; further: nearly all actives have a fitted effect of over 30% in size)
Summary of the method: as §1

[7] = Quantitative High-Throughput drug screen in 47 multiple myeloma cell lines against the NCATS MIPE library collection: Karpas620_DSMZ cell viability assay (AID 1918959); further: nearly all actives have a fitted effect of over 30% in size
Summary of the method: as §3

[8] = Quantitative High-Throughput drug screen in 47 multiple myeloma cell lines against the NCATS MIPE library collection: KHM11_PLB cell viability assay (AID 1918962); further: nearly all actives have a fitted effect of over 35% in size
Summary of the method: as §3

[9] = Quantitative High-Throughput drug screen in 47 multiple myeloma cell lines against the NCATS MIPE library collection: JIM1_ECACC cell viability assay (AID 1918964)
Summary of the method: as §1

[10] = Quantitative High-Throughput drug screen in 47 multiple myeloma cell lines against the NCATS MIPE library collection: JJN3_DSMZ cell viability assay (AID 1918966; further: nearly all actives have a fitted effect of over 50% in size)
Summary of the method: as §1
Potency means the concentration at half of the fitted maximal effect.

SMILES | Potency [1] | Potency [2] | Potency [3] | Potency [4] | Potency [5] | Potency [6] | Potency [7] | Potency [8] | Potency [9] | Potency [10] | viability (% of DMSO) [3]
CC(=O)O[C@H]1C[C@@H]2CC[C@H]3[C@H]4C[C@H]([N+]5(C)CCCCC5)[C@@H](OC(C)=O)[C@@]4(C)CC[C@@H]3[C@@]2(C)C[C@H]1N1CCCCC1 | inactive | inactive | inactive | inactive | inactive | inactive | – | – | – | – | –
Oc1cc2c(cc1O)C1c3ccc(O)c(O)c3OCC1(O)C2 (configuration not stated) | inactive | – | – | inactive | – | inactive | inactive | inactive | – | – | –
Cn1cc(-c2ccc3ncc(Cc4ccc5ncccc5c4)n3n2)cn1 | inactive | – | – | 16600 nM (active) | 13200 nM (active) | inactive | inactive | – | – | – | –
OCCN1C[C@H](O)[C@@H](O)[C@H](O)[C@@H]1CO | inactive | – | – | – | – | inactive | inactive | – | – | – | –
CC(=O)OCC(=O)[C@@]12N=C(C)O[C@H]1C[C@H]1[C@@H]3CCC4=CC(=O)C=C[C@]4(C)[C@@H]3[C@@H](O)C[C@@]12C | 1050 nM (active) | – | – | – | 11800 nM (active) | – | inactive | – | – | – | –
CC(=O)O[C@@]12CO[C@H]1C[C@H](O)[C@@]1(C)C(=O)[C@H](O)C3=C(C)[C@@H](OC(=O)C(O)[C@@H](NC(=O)OC(C)(C)C)c4ccccc4)C[C@@](O)([C@@H](OC(=O)c4ccccc4)[C@@H]21)C3(C)C (some centres not stated) | inactive | inactive | – | inactive | – | inactive | – | inactive | inactive | inactive | –
Cn1cnc2c(F)c(Nc3ccc(Br)cc3F)c(C(=O)NOCCO)cc21 | 3.3 nM (active) | – | – | 372 nM (active) | 18.7 nM (active) | – | 83.3 nM (active) | – | – | – | –
Cn1cc(-c2cnn3c(N)c(Br)c([C@H]4CCCNC4)nc23)cn1 | 1050 nM (active) | 372 nM (active) | 132 nM (active) | 1870 nM (active) | 662 nM (active) | 2640 nM (active) | – | 526 nM (active) | 118 nM (active) | 590 nM (active) | –
Cc1cnc(NC(=O)Nc2cc(Br)c(C)cc2OC[C@@H]2CNCCO2)cn1 | 1180 nM (active) | 743 nM (active) | – | 935 nM (active) | 469 nM (active) | 5900 nM (active) | – | 20900 nM (active) | 1050 nM (active) | 18700 nM (active) | 73.4% (active)
COc1cc(OC)c(C=CS(=O)(=O)Cc2ccc(OC)c(NCC(=O)O)c2)c(OC)c1 | 74.3 nM (active) | 74.3 nM (active) | 1180 nM (active) | 209 nM (active) | 296 nM (active) | 418 nM (active) | – | – | – | 1050 nM (active) | –
Cc1cn([C@@H]2O[C@H](CO)[C@@H](O)[C@H]2F)c(=O)[nH]c1=O | inactive | – | – | inactive | inactive | inactive | inactive | – | – | – | –
CCc1nc(-c2cccc(C)c2)c(-c2ccnc(NC(=O)c3ccccc3)c2)s1 | 20900 nM (active) | – | – | – | 16600 nM (active) | 14800 nM (active) | 3320 nM (active) | 935 nM (active) | 9350 nM (active) | – | –
COC[C@H](NC(=O)c1cnc(C)s1)C(=O)N[C@@H](COC)C(=O)N[C@@H](Cc1ccccc1)C(=O)[C@@]1(C)CO1 | 52.6 nM (active) | – | – | 296 nM (active) | 74.3 nM (active) | 93.5 nM (active) | 46.9 nM (active) | 66.2 nM (active) | – | 93.5 nM (active) | –
C[C@H](NCc1ccc2c(c1)nc(NC(=O)c1ccc(-c3cn[nH]c3)s1)n2CCc1ccccc1)C(C)(C)C | 526 nM (active) | – | – | 1480 nM (active) | 833 nM (active) | 1660 nM (active) | 743 nM (active) | 590 nM (active) | 418 nM (active) | 1180 nM (active) | –
C[C@@H](Oc1ccc2[nH]nc(C=Cc3cnn(CCO)c3)c2c1)c1c(Cl)cncc1Cl | inactive | inactive | inactive | 372 nM (active) | 93.5 nM (active) | 6620 nM (active) | – | 1870 nM (active) | – | 8330 nM (active) | –
CC(O)(C#Cc1ccc2c(c1)N(c1nc(N)ncc1Cl)CC2)c1nccs1 (configuration not stated) | 18700 nM (active) | 5260 nM (active) | 4690 nM (active) | – | 8330 nM (active) | 1180 nM (active) | – | – | – | – | –
CN[C@@H]1C[C@H]2O[C@@](C)([C@H]1OC)n1c3ccccc3c3c4c(c5c6ccccc6n2c5c31)C(=O)N[C@H]4O | 148 nM (active) | – | – | 148 nM (active) | 41.8 nM (active) | 526 nM (active) | 590 nM (active) | 29.6 nM (active) | – | 1660 nM (active) | –
CN(C)c1ccc2cc(C(=O)N[C@@H](CCCN=C(N)CCl)C(=O)NCc3ccccc3)ccc2c1 | 4180 nM (active) | – | – | 11800 nM (active) | 9350 nM (active) | 20900 nM (active) | 5900 nM (active) | 16600 nM (active) | 3720 nM (active) | 1050 nM (active) | –
CC[C@H]1OC(=O)[C@H](C)[C@@H](O[C@H]2C[C@@](C)(OC)[C@@H](O)[C@H](C)O2)[C@H](C)[C@@H](O[C@@H]2O[C@@H](C)C[C@H](N(C)C)[C@@H]2O)[C@](C)(O)C[C@@H](C)C(=O)[C@H](C)[C@@H](O)[C@]1(C)O | inactive | – | – | inactive | – | inactive | inactive | – | inactive | – | –
